Sampled rows, rich in hits. Any-hit rate of the full collection: about 27%.
CYP2C19 inhib – blocks human cytochrome P450 2C19; CYP2C19 Supersomes, luciferin-H EGE luminescence, 30 min; hit rate 21% among 96,000; AID 778; P33261; inhibition, % at 5 µM;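 active = CYP2C19 inhibition above a set limit at 5 µM in the primary screen, cut at about 50% in these data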;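 also: plate controls were negative control wells for no effect and 2.5 mM tranylcypromine positive control for full effect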
CYP2C9 inh – human CYP2C9 inhibition | CYP2C9 Supersomes, luciferin-H conversion, luminescence | inhibition, % at 5 µM | hit rate 20% among 96,000 | AID 777;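 active = blocking of liver enzyme CYP2C9 beyond about 50% at 5 µM, limit read from the data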
Target sequence (P11712 whole entry, looked up): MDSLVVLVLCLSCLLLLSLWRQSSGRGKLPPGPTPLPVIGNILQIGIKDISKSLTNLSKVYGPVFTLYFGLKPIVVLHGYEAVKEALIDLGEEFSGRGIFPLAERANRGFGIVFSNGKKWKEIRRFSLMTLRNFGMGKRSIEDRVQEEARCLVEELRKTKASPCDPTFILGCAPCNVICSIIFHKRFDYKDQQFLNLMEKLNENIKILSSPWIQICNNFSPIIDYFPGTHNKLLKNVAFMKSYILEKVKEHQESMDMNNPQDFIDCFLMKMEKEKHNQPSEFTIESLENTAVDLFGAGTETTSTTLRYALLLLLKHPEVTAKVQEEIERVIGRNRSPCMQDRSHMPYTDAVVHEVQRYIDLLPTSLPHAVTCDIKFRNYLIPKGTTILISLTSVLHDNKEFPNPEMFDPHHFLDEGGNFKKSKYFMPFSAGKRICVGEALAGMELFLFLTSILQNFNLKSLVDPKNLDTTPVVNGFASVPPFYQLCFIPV
EphB4 ephrin blk – blocks human EphB4 binding to ephrin-B2. EphB4 LBD / TNYL-RAW-Alexa532 peptide, fluorescence polarization. inhibition, % at 7 µM. hit rate 0.15% among 97,000. AID 720;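 active = inhibition above the screen-wide mean inhibition plus 3 SD, cut at about 15% in these data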;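 also: 0% = DMSO wells and 100% = excess unlabeled TNYL-RAW peptide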
CYP2C9 act – CYP2C9 (human) activation; activation factor at 5 µM; hit rate 1.4% among 96,000; recombinant CYP2C9, luciferin-H conversion, luminescence; hits give high values; factor 1 = untreated enzyme, 0 = blocked; AID 1024;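 active = activation factor of 2 or more for CYP2C9 at a 5 µM dose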;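 also: 0 = sulfaphenazole-blocked wells and 1 = vehicle-only wells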
CYP2C19 activ – cytochrome P450 2C19 (human) activation. P33261. AID 1025. recombinant CYP2C19, luciferin-H EGE luminescence; hits give high values; 0 = fully inhibited enzyme, 1 = untreated enzyme. 96,000 tested, under 10 active. activation factor at 5 µM;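 active = activation factor of at least 2 at 5 µM in the primary screen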;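 also: 0 = wells with 2.5 mM tranylcypromine and 1 = vehicle-only wells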
Active calls of the source: *; . = no result given.

SMILES	CYP2C19 inhib	CYP2C9 inh	EphB4 ephrin blk	CYP2C9 act	CYP2C19 activ
CCn1c(SCC(=O)Nc2cc(C)on2)nnc1-c1ccncc1	72.7*	17.5	-10.8	0.8	0.3
Cc1ccc(S(=O)(=O)N(CC(=O)N2CCC(C(N)=O)CC2)c2cccc(C(F)(F)F)c2)cc1	15.6	45.3	0.1	0.5	0.8
O=C(C(NS(=O)(=O)c1cccs1)c1ccccc1)N1CCN(c2ccccc2F)CC1 (configuration not stated)	68.8*	56.3*	0.8	0.4	0.3
Fc1cccc(Cl)c1Cn1nnc2c(-n3ccnc3)ncnc21	94.9*	66.4*	.	0.3	0.1
Cc1cc2ccccc2c(=O)n1CC(=O)Nc1ccc2c(c1)OCCO2	55.7*	62.9*	0.7	0.4	0.4
Cc1cc(NCc2ccccc2)nc(N2CCOCC2)n1	-2.7	-0.9	6.4	1	1
CCOc1ccc(N(CC(=O)Nc2nccs2)S(=O)(=O)c2c(C)noc2C)cc1	70.6*	64.0*	-0.7	0.4	0.3
CCOC(=O)C1CCCN(Cc2c(F)cccc2Cl)C1 (configuration not stated)	61.8*	7.1	-1.9	0.9	0.4
Cc1cc(C)c(C(=O)c2ccc(C(=O)N(C(C)C)C(C)C)cc2)c(C)c1	85.5*	82.3*	-1.8	0.2	0.1
COc1ccc(OC)c(NC(=O)Nc2ccccc2C)c1	66.8*	29.2	-7.5	0.7	0.3
O=C(CN1C(=O)NC2(CCCC2)C1=O)NCCC1=CCCCC1	17.4	1.3	15.9*	1	0.8
COC(=O)C(Cc1ccc(O)cc1)NC(=O)c1ccccc1OC (configuration not stated)	52.7*	-127.8	.	2.3*	0.5
COc1cccc(CNC(=O)CN(c2cc(C)cc(C)c2)S(=O)(=O)c2c(C)noc2C)c1	54.8*	58.4*	0.7	0.4	0.5
CSc1ccccc1-c1nnc(-c2ccc(C)cc2)o1	13.0	-46.5	6.8	1.5	0.9
CCOC(=O)/C(C(N)=NCc1ccco1)=C(/O)c1ccccc1	54.7*	39.9	-0.5	0.6	0.5
CC(C)CNC(=O)C1CCN(c2ccc(S(=O)(=O)N3CCOCC3)cc2Cl)CC1	39.8	55.7*	.	0.4	0.6
COc1ccc(N(CC(=O)NCc2ccc3c(c2)OCO3)S(=O)(=O)c2c(C)nn(C)c2C)cc1	87.0*	15.6	3.7	0.8	0.1
COc1ccc(CN2CCN(C(=O)c3ccco3)CC2)cc1	12.9	-16.7	-2.6	1.2	0.9
CCOc1ccccc1OCCCOc1ccc(C)cc1Br	26.2	-0.7	-4.2	1	0.7
CC(=O)c1ccc(-n2nncc2C)cc1	-2.8	11.4	-2.4	0.9	1
COc1ccc(N2C(=O)CSC23C(=O)Nc2ccccc23)cc1OC (configuration not stated)	24.6	20.7	10.9	0.8	0.8
CC1(c2cnc(Nc3ccccc3)s2)CCC(=O)O1 (configuration not stated)	31.0	-105.1	0.6	2.1*	0.7
Cc1ccc(O)c(C(=O)c2cc(C#N)c(=O)n(CC3CCCO3)c2)c1 (configuration not stated)	66.0*	46.6	0.1	0.5	0.3
COc1cc(OC)cc(C(=O)NCCOc2ccccc2)c1	62.3*	13.6	-9.8	0.9	0.4
CCN(CC)c1ccc(-c2nn3c(-c4n[nH]c5c4CCC5)nnc3s2)cc1	12.3	20.6	-1.1	0.8	0.9
SMILES	CYP2C19 inhib	CYP2C9 inh	EphB4 ephrin blk	CYP2C9 act	CYP2C19 activ
O=C(COc1nncc2ccccc12)NCCC1=CCCCC1	35.6	-4.2	-10.1	1	0.6
CN(CC(=O)NCCN1CCN(Cc2ccccc2)CC1)S(=O)(=O)c1cccc2nsnc12	-5.9	-5.3	-1.9	1.1	1.1
CCC(=O)c1ccc(OC(=O)c2ccc(Br)o2)cc1	.	.	8.0	.	.
Cc1ccc(-c2csc(NC(=O)c3cccc(N4C(=O)CCC4=O)c3)n2)o1	.	.	1.2	.	.
Cc1cc(C(=O)NCc2cc(C)n(C)n2)sc1-c1ccccc1	59.4*	8.7	-2.2	0.9	0.4
Cc1nc(SCC(=O)Nc2ccccc2)c2oc3ccccc3c2n1	50.6*	80.4*	4.4	0.2	0.5
COc1ccc(C2CC(O)(C(C)(C)O)NO2)cc1 (configuration not stated)	5.7	13.0	0.2	0.9	0.9
